Assay outcomes: PubChem BioAssay, Broad Institute
HIF act – HIF pathway transcriptional activation | U2OS HRE-luciferase reporter, luminescence; normalized: DMSO 0%, desferrioxamine 100% | activation, % at 7.5 µM (by protocol) | hit rate 0.32% among 300,000 | AID 1910;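 active = mean activation of at least 10% of the iron chelator positive control signal, with at least half of replicates also reaching 10%; inconclusive = mean and replicate majority disagree about reaching 10%; inactive = mean and most replicates under 10%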
AI-2 QS mod – modulators of Vibrio harveyi AI-2 quorum sensing system; Vibrio harveyi JMH597 AI-2 luminescence/OD600 ratio, 9 h; stronger effect = lower value; strain lacks LuxN and CqsS sensors; 0 = neutral-control median; activity change, % at 7.5 µM; hit rate 0.4% among 300,000; AID 2094; in the data active = activity change below about -75%, passing the limit was not always enough; inconclusive = no clear call, values can overlap the other calls;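 note: luminescence divided by OD600 gain over 9 h not by final OD600 alone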
SUMO Mot1 rescue – blocks SUMOylation pathway, rescuing yeast Mot1-301 growth. AID 2716. hit rate 1% among 320,000. S. cerevisiae Mot1-301 growth rescue, ATP luminescence, 38.5C; percent above DMSO median, 100 means doubled. growth rescue, % at 18.8 µM;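 active = every valid replicate shows activation above 250% relative to neutral control wells; inactive = the rest, any valid replicate at or below 250%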;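 note: OY570 slx delta 5 strain wells were the positive control but not used for scaling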
ALR inh – human ALR oxidase inhibition via reduced H2O2; hit rate 3.8% among 290,000; inhibition, % (concentration not given with the values); purified ALR, DTT oxidation, H2O2 HRP-luminol luminescence; P55789;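 active = mean replicate inhibition above about 79%, with every replicate also reaching it, limit read from the data; inconclusive = only one of the two criteria met; inactive = mean below limit and not every replicate reaching it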
Target sequence (P55789 whole entry, looked up): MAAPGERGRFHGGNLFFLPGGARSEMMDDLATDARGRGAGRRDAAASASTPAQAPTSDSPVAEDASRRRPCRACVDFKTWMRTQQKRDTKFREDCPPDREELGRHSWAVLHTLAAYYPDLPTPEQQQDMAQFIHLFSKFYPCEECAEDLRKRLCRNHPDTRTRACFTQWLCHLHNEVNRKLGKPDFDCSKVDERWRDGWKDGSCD
Active calls of the source: *; ? = inconclusive; . = not tested or not shown. This is a sample that favours compounds with a hit; in the whole collection about 4.8% have one here.

SMILES	HIF act	AI-2 QS mod	SUMO Mot1 rescue	ALR inh
Cc1ccc(NC(=O)c2ccc(C(=O)c3ccccc3)cc2)nc1	3	7	-6	37
Nc1nc(Nc2ccccc2)n[nH]1	1	23	-13	98*
Cc1ccc(N(C)S(=O)(=O)c2ccc(-c3cc(C)no3)s2)cc1	9.7*	25	-13	0
CCc1c(O)nc(SCc2nc3ccccc3c(=O)[nH]2)[nH]c1=O	0	0	-6	98*
Cc1cc(N(C)C)ccc1N=Nc1ccc2ncccc2c1	1	4	-8	94*
COCCn1c(SCC(=O)c2cc(C)n(C)c2C)nc2ccccc2c1=O	1	5	5	99*
CCCCn1c(N)c(N(CCOC)C(=O)CSc2n[nH]c(-c3ccc(OC)cc3)n2)c(=O)[nH]c1=O	0	25	23	50
CC(=O)Nc1ccc(SCC(=O)N2CCN(S(=O)(=O)c3ccccc3)CC2)cc1	0	.	-14	98*
COC(=O)CSc1nc(N2CCOCC2)c2c(c1C#N)CC(C)(C)N(C)C2	0	7	.	95*
COC(C/C=C\[C@@H](O)[C@@H](C)OCc1ccccc1)OC	-1	21	3	14
O=P(O)(C(O)c1ccccc1)C(O)c1ccccc1 (stereo unspecified)	-1	37	79	-2
O=C(NN=Cc1c(O)ccc2ccccc12)c1ccc2c(c1)OCO2	.	.	-6	-36
O=C(CN1CCc2ccccc21)NCc1ccc2c(c1)OCO2	0	20	9	99*
Cc1ccc(NC(=O)CSc2nc(O)cc(=O)n2C)cc1	-49	19	2	99*
Cc1ccc2nc(N3CCN(C(=O)CCC(=O)O)CC3)nc(-c3ccccc3)c2c1	0	7	0	11
Cc1cc(Nc2ccc(Cl)cc2)n(-c2cccc(Cl)c2)n1	-1	13	-14	51
Nc1nc(CN2CCN(c3ccccc3)CC2)nc(N2CCCc3ccccc32)n1	0	-5	-10	98*
COC(=O)[C@]1(C)N[C@H](CN(C)S(=O)(=O)c2ccccc2)[C@@H]2C(=O)N(Cc3ccccc3)C(=O)[C@@H]21	.	.	-5	0
CN(c1ccccc1)S(=O)(=O)c1ccc(C(=O)Nc2ncccc2O)cc1	3	-2	-2	-33
CCC(C)NC(=O)CS(=O)Cc1nc(-c2cccc(C)c2)oc1C (stereo unspecified)	0	14	7	98*
Cc1ccccc1-c1nc(CS(=O)CC(=O)NCc2ccccc2)c(C)o1 (stereo unspecified)	0	5	0	98*
CCN(CC)C(=O)c1csc(Nc2ccc(C)cc2)n1	0	37	2	87*
COc1ccc(C2=Nn3c(nnc3C3CCCCC3)SC2)cc1OC	0	42	16	-3
Cc1ccc(/C=N/n2c(C3CCCCC3)n[nH]c2=S)cc1	3	-34	39	2
c1ccc(C2Nc3ccccc3C3OCCCC23)cc1 (stereo unspecified)	0	3	224	99*
SMILES	HIF act	AI-2 QS mod	SUMO Mot1 rescue	ALR inh
Cc1ccc(NC(=O)CN(c2ccc3c(c2)OCO3)S(=O)(=O)c2c(C)n[nH]c2C)cc1	.	31	314	90*
CCN(CC)S(=O)(=O)c1ccc(NC(=O)COC(=O)c2ccc(NC(=O)CC#N)cc2)cc1	0	5	11	99*
O=C(CSc1ccc2c(c1)OCCO2)NCc1ccco1	0	6	-2	98*
Cc1cc(SCC(=O)N/N=C/c2ccc(O)c(O)c2)c(C)cc1Br	0	9	6	99*
COc1ccc(CN2CCNC(=O)C2CC(=O)N(C)CCCN2CCOCC2)cc1C (stereo unspecified)	0	35	-6	-6
O=C(CN1CCN(S(=O)(=O)N2CCOCC2)CC1)Nc1cc(Cl)ccc1Cl	0	17	-18	.
CCCN(CC(=O)Nc1ccccc1OC)C(=O)CCC(=O)c1ccc(OCC)cc1	.	.	-1	.
COc1cc(C[C@@H](CO)[C@H](CO)Cc2ccc(O)c(OC)c2)ccc1O	0	19	-2	97*
COc1ccc(CNC(=O)CS(=O)(=O)Cc2nc(-c3cccc(OC)c3)oc2C)cc1	0	30	-10	91*
COc1ccc(CN(C)C(=O)COC(=O)c2cc([N+](=O)[O-])ccc2N2CCCC2)c(OC)c1OC	.	.	-2	2
CN(C(=O)CSc1nc(O)cc(=O)n1-c1ccccc1F)c1ccccc1	-1	9	6	-1
CN(CC(=O)NC(c1ccccc1)c1ccccc1)Cc1nc2ccccc2c(=O)[nH]1	0	10	-4	-4
COc1cccc(N=Nc2c(=O)[nH]n3c(=O)c4c([nH]c23)CCC4)c1	1	21	6	40
CCc1ccc(N(CC(=O)NC(C)C)C(=O)CCC(=O)Nc2ccccn2)cc1	-16	10	8	1
CCC(C)c1c(O)nc(SCC(=O)Nc2ccccc2)[nH]c1=O (stereo unspecified)	1	22	7	99*
O=C(CCn1c2c(c3ccccc31)CCCC2)NNC(=O)c1ccccc1C(=O)O	0	9	2	44
COc1ccc(C(=O)NC(C(=O)N2CCN(c3ccccc3O)CC2)C(C)C)cc1 (stereo unspecified)	0	18	15	66
COc1ccc(NC(=O)CN2C(=O)NC(C)(C3CC3)C2=O)cc1S(=O)(=O)N1CCCCC1 (stereo unspecified)	.	.	-9	.
COc1ccccc1/C=C/C(=O)NCCc1ccccn1	4	3	-28	-2
O=C(c1cccc(S(=O)(=O)N2CCCCC2)c1)N(CCc1ccccc1)Cc1ccccc1	-1	7	-1	-1
Cc1ccc(N2CC(C(=O)Nc3nnc(SCCN4CCOCC4)s3)CC2=O)cc1 (stereo unspecified)	0	5	7	-4
Cc1ccc(S(=O)(=O)N(C)c2ccc(OCC(=O)Nc3ccc(C(=O)N(C)C)cc3)cc2)cc1C	.	.	-4	-10
COc1c(F)c(F)c(C(=O)O)c(Nc2ccc(C)cc2C)c1F	0	18	9	97*
COc1ccc(CCNC(=O)CSc2nc3[nH]ncc3c(=O)[nH]2)cc1OC	0	11	3	-9
ClC(Cl)c1nnc(-c2ccccc2)c(-c2c[nH]c3ccccc23)n1	1	-77*	12	13
SMILES	HIF act	AI-2 QS mod	SUMO Mot1 rescue	ALR inh
Cc1nc(Nc2ccccc2)sc1C	-1	9	.	99*
COc1cc(CCNC(=O)CCCn2c(=O)c3cccn3c3cccnc32)cc(OC)c1OC	-1	12	2	-1
CCCCc1nnc(NC(=O)c2ccc3[nH]c(=O)c(=O)[nH]c3c2)s1	197*	14	-14	-5
COc1ccc(CN2CCNC(=O)C2CC(=O)NCCc2c[nH]c3ccccc23)c(OC)c1 (stereo unspecified)	0	30	524*	-7
O=C1NC2(CCCCC2)CO1	0	12	10	-2
CCN(CC)S(=O)(=O)c1ccc(C(=O)Nc2nnc(CSC)o2)cc1	0	67	-14	91*
CCOc1ccc(N(CC(=O)Nc2cc(OC)cc(OC)c2)S(=O)(=O)c2c(C)[nH]c(=O)[nH]c2=O)cc1	0	21	24	-20
